Results from PMC4336329 (PLoS ONE, 2015).
Screen size: about 310,000 compounds; about 2,200 (0.71%) showed an effect of 50% or more. Effects have a minus sign here. The sample as a whole holds a higher share of strong results than the screen did.

Molecular target: human ether-à-go-go-related gene (hERG) potassium channel (human, UniProt Q12809)
Experiment: primary screen, population patch clamp on CHO cells stably expressing hERG; higher = less effect of the substance

Chain of human ether-à-go-go-related gene (hERG) potassium channel (Q12809 whole entry, looked up): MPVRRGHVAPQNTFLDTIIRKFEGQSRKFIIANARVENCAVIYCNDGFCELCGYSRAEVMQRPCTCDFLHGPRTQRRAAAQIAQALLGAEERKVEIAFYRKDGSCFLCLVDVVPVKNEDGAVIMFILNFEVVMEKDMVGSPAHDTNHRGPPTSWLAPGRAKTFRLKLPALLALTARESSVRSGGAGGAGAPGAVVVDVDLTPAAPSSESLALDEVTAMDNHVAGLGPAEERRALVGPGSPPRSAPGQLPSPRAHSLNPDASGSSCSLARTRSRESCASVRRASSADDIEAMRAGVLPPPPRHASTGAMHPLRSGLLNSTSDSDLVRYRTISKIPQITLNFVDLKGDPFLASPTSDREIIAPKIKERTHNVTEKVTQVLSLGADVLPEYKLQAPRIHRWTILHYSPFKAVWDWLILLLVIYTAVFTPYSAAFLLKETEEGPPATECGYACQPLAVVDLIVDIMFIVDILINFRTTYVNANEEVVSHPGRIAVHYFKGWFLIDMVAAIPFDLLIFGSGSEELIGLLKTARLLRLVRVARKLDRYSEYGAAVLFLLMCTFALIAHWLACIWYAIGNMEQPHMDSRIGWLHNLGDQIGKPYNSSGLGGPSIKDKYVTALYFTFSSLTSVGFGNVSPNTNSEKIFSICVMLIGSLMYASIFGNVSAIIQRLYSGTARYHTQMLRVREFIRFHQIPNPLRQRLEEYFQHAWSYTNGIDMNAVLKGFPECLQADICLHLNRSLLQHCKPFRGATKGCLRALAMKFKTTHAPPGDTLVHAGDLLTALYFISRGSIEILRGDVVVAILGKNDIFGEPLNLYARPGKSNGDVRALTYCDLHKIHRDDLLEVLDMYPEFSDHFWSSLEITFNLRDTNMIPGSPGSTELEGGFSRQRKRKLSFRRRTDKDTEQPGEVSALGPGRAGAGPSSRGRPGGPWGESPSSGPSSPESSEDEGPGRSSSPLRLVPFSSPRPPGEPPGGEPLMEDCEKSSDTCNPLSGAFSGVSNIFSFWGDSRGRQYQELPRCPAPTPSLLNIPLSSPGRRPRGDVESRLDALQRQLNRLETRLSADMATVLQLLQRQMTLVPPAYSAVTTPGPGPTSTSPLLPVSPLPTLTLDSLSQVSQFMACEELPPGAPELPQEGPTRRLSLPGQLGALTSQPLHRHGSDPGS

How did the “hERG current change (%, negative = inhibition) at 1uM” value turn out when `Cc1cc2c(=O)n(Cc3ccco3)c(SCC(=O)NCc3ccco3)nc2s1` was run?
Its value is -0.915%.

Which “hERG current change (%, negative = inhibition) at 1uM” value does the source give for `CCOC(=O)N(NC(=O)C(O)(CC(C)C)CC(C)C)c1ccccc1` here?
The value was 6.37%.

How did the “hERG current change (%, negative = inhibition) at 1uM” value turn out when `O=C(NCc1cccnc1)c1ccc(Cl)cc1[N+](=O)[O-]` was run?
Its value is 7.05%.

`CC(C(=O)N1CCc2ccccc21)N1CCN(Cc2ccc(Cl)cc2)CC1` (stereo not shown) was tested. Which “hERG current change (%, negative = inhibition) at 1uM” value did it give?
The value was -30.9%.

`CCN(CC)C(=O)CSc1nc2c(sc(=S)n2-c2ccccc2)c(=O)n1Cc1ccco1` was tested. Which “hERG current change (%, negative = inhibition) at 1uM” value did it give?
Its value is -86.3%.

With `CCCCNC(=O)CCCN1C(=O)c2cccnc2Sc2ccccc21` as the compound, how does the “hERG current change (%, negative = inhibition) at 1uM” value read?
The value was 14.1%.

With `Cc1ccc(-n2c(SCC(=O)N/N=C/c3ccc(C)s3)nnc2-c2ccccc2)cc1` as the compound, how does the “hERG current change (%, negative = inhibition) at 1uM” value read?
The value was 7.01%.

For `Cc1ccc(S(=O)(=O)N2CCOC2CNC(=O)C(=O)NCCCc2ccccc2)cc1` (stereo not shown), which “hERG current change (%, negative = inhibition) at 1uM” value is on record?
The value was 5.36%.

How did the “hERG current change (%, negative = inhibition) at 1uM” value turn out when `CCN1CCN(c2nc(-c3ccncc3)nc3ccccc23)CC1` was run?
The value was -75.6%.

Which “hERG current change (%, negative = inhibition) at 1uM” value does the source give for `COc1ccc(C(=O)C2CCCN(Cc3nc4ccccc4nc3C)C2)cc1OC` (stereo not shown) here?
Its value is -83.3%.

For `COc1ccc(/C=C(\NC(=O)c2ccc(C)cc2)C(=O)NCCCn2ccnc2)cc1OC`, which “hERG current change (%, negative = inhibition) at 1uM” value is on record?
The value was 12.1%.

How did the “hERG current change (%, negative = inhibition) at 1uM” value turn out when `CCOC(=O)C1CCCN(CCCc2ccccc2)C1` (stereo not shown) was run?
The value was -2.62%.

`CCn1cc(C(=O)NCCCN2CCC(C)CC2)c(=O)c2cc(S(=O)(=O)N(C)C3CCCCC3)ccc21` was tested. Which “hERG current change (%, negative = inhibition) at 1uM” value did it give?
Its value is -74%.

For `O=C(Cc1cccs1)NCc1cccc(Cl)c1`, which “hERG current change (%, negative = inhibition) at 1uM” value is on record?
Its value is 9.08%.

With `Nc1n[nH]c2cc(=O)n(-c3cccc(C(F)(F)F)c3)nc12` as the compound, how does the “hERG current change (%, negative = inhibition) at 1uM” value read?
The value was 12.3%.

Which “hERG current change (%, negative = inhibition) at 1uM” value does the source give for `COc1ccc(S(=O)(=O)N(CC(=O)NCc2cccnc2)Cc2ccccc2)cc1` here?
Its value is -51.2%.

How did the “hERG current change (%, negative = inhibition) at 1uM” value turn out when `COc1ccc(F)cc1C(=O)C1CCCN(Cc2ccc(O)cc2)C1` (stereo not shown) was run?
Its value is -25.1%.

How did the “hERG current change (%, negative = inhibition) at 1uM” value turn out when `C=C(C)CNC(=O)CCc1nnc(C2(c3ccc(Cl)cc3)CCC2)o1` was run?
Its value is 12.3%.

With `COc1ccc(N2CCN(CC(O)COC(C)(C)C)CC2)cc1.O=C(O)C(=O)O` (stereo not shown) as the compound, how does the “hERG current change (%, negative = inhibition) at 1uM” value read?
The value was 12.5%.

`N#Cc1ccc(-c2ccc(OCC3CNC(=O)O3)cc2)cc1` (stereo not shown) was tested. Which “hERG current change (%, negative = inhibition) at 1uM” value did it give?
Its value is 8.74%.

Which “hERG current change (%, negative = inhibition) at 1uM” value does the source give for `CC[C@@H]1CN(C)[C@H]2Cc3c([nH]c4ccccc34)C(=O)C[C@@H]1[C@@H]2C(=O)OC` here?
The value was 11.8%.

Which “hERG current change (%, negative = inhibition) at 1uM” value does the source give for `CCCC(c1nnnn1C(C)(C)CC)N1CCN(C2CCCC2)CC1.Cl` (stereo not shown) here?
Its value is -17.8%.

`O=C(CSc1ncn[nH]1)c1cccc([N+](=O)[O-])c1` was tested. Which “hERG current change (%, negative = inhibition) at 1uM” value did it give?
The value was 11.5%.

For `O=C(NCCc1ccccn1)C1CC(=O)N(Cc2ccccc2Cl)C1` (stereo not shown), which “hERG current change (%, negative = inhibition) at 1uM” value is on record?
The value was 4.09%.

With `O=C(CCS(=O)(=O)c1cccs1)Nc1ccc(C(=O)NC2CCN(Cc3ccccc3)CC2)cc1` as the compound, how does the “hERG current change (%, negative = inhibition) at 1uM” value read?
Its value is 7.84%.

For `COc1cc(S(=O)(=O)N2CCN(C)CC2)ccc1Cl`, which “hERG current change (%, negative = inhibition) at 1uM” value is on record?
The value was 14.8%.

For `Cc1ccc(-c2csc3nc(C(C)C)oc(=O)c23)c(C)c1`, which “hERG current change (%, negative = inhibition) at 1uM” value is on record?
Its value is 13.5%.

How did the “hERG current change (%, negative = inhibition) at 1uM” value turn out when `Cc1c(C(=O)NCc2ccco2)oc2ccccc12` was run?
The value was 9.16%.

How did the “hERG current change (%, negative = inhibition) at 1uM” value turn out when `Br.COC(=O)CN1C2=NCCCN2c2ccccc21` was run?
The value was -3.47%.

How did the “hERG current change (%, negative = inhibition) at 1uM” value turn out when `Cn1c(CCNC(=O)c2ccccc2F)nnc1SCc1nc2ccccc2c(=O)[nH]1` was run?
The value was 11.4%.

For `COc1ccc(/C=C/CN2CCC(n3nccc3NC(=O)C3CC3)CC2)cc1`, which “hERG current change (%, negative = inhibition) at 1uM” value is on record?
Its value is -59.6%.

Which “hERG current change (%, negative = inhibition) at 1uM” value does the source give for `O=C1CCN(CCc2ccccc2)CCN1[C@H](CSc1ccc(Br)cc1)c1ccccc1` here?
The value was -18.8%.

How did the “hERG current change (%, negative = inhibition) at 1uM” value turn out when `O=C(O)CCn1c2c(c3ccccc31)CCCC2` was run?
The value was 19.5%.

`O=C(N/C(=C/c1cccs1)C(=O)N1CCOCC1)c1ccco1` was tested. Which “hERG current change (%, negative = inhibition) at 1uM” value did it give?
Its value is 9.85%.

With `COc1ccc(S(=O)(=O)N2N=C(c3ccc(NS(C)(=O)=O)cc3)CC2c2ccco2)cc1` (stereo not shown) as the compound, how does the “hERG current change (%, negative = inhibition) at 1uM” value read?
Its value is -69.6%.

`Fc1ccccc1CNc1ccc(Cl)cc1` was tested. Which “hERG current change (%, negative = inhibition) at 1uM” value did it give?
The value was 12.8%.

With `O=C(N/C(=C\c1cccs1)C(=O)N1CCOCC1)c1ccco1` as the compound, how does the “hERG current change (%, negative = inhibition) at 1uM” value read?
The value was -2.36%.

Which “hERG current change (%, negative = inhibition) at 1uM” value does the source give for `O=C(O)C(=O)O.O=[N+]([O-])c1ccc(OCCN2CCNCC2)cc1` here?
The value was -52.2%.

Which “hERG current change (%, negative = inhibition) at 1uM” value does the source give for `Cc1ccc(C(=O)COC(=O)c2ccc3c(c2)C(=O)N(c2cccc4ncccc24)C3=O)cc1C` here?
Its value is 4.09%.

`COc1ccc(CNC(=O)CSc2nnc3c(n2)[nH]c2ccc(OC)cc23)cc1` was tested. Which “hERG current change (%, negative = inhibition) at 1uM” value did it give?
Its value is 11.1%.

With `CN1C(=O)C(Cc2cccs2)C(=O)N(C)C1=O` as the compound, how does the “hERG current change (%, negative = inhibition) at 1uM” value read?
The value was 15.2%.

`Cc1sc2ncnc(NC3CCN(Cc4ccccc4)CC3)c2c1C` was tested. Which “hERG current change (%, negative = inhibition) at 1uM” value did it give?
The value was -56.9%.

How did the “hERG current change (%, negative = inhibition) at 1uM” value turn out when `Fc1cccc(CCN2CCNC[C@@H]2CC2CCCCC2)c1` was run?
Its value is 1.12%.

How did the “hERG current change (%, negative = inhibition) at 1uM” value turn out when `Cc1ccc2nc3c(cc(C(=O)NC4CCS(=O)(=O)C4)n3Cc3ccccc3)c(=O)n2c1` (stereo not shown) was run?
Its value is 21.4%.

How did the “hERG current change (%, negative = inhibition) at 1uM” value turn out when `Fc1ccc(CNCCc2ccc3c(c2)OCO3)cc1` was run?
The value was 13.8%.

`Cc1ccc(CN2CCN(Cc3cccc(-n4cccn4)c3)CC2CCO)cc1` (stereo not shown) was tested. Which “hERG current change (%, negative = inhibition) at 1uM” value did it give?
Its value is -80.1%.

With `CCc1ccc(NC(=O)C(=O)NCCN2CCN(Cc3ccc([N+](=O)[O-])cc3)CC2)cc1` as the compound, how does the “hERG current change (%, negative = inhibition) at 1uM” value read?
Its value is -67.4%.

Which “hERG current change (%, negative = inhibition) at 1uM” value does the source give for `C/C(N)=C(/C#N)C(=O)CSc1nc2ccc(C)cc2[nH]1` here?
Its value is 11%.

How did the “hERG current change (%, negative = inhibition) at 1uM” value turn out when `COc1cc(C2NC(=O)C(C#N)=C(S)N2c2ccc(C)cc2)ccc1OC(C)C` (stereo not shown) was run?
The value was 9.81%.

With `S=C(Nc1ccc(Cl)cc1)N(CCCN1CCOCC1)Cc1ccco1` as the compound, how does the “hERG current change (%, negative = inhibition) at 1uM” value read?
The value was -8.98%.

`CC(C)[C@H](NC(=O)CCn1nnc2ccccc2c1=O)C(=O)O` was tested. Which “hERG current change (%, negative = inhibition) at 1uM” value did it give?
The value was 17.3%.

`COc1cccc(NC(=O)CNS(=O)(=O)c2ccc3nc(C)sc3c2)c1` was tested. Which “hERG current change (%, negative = inhibition) at 1uM” value did it give?
The value was 14.5%.

`CC1(C)Cc2c(cnn2-c2ccc(F)cc2)C(NC(=O)c2ccoc2)C1` (stereo not shown) was tested. Which “hERG current change (%, negative = inhibition) at 1uM” value did it give?
Its value is -95.7%.

How did the “hERG current change (%, negative = inhibition) at 1uM” value turn out when `CC(C)(C)c1ccc(CN2C(=O)c3ccccc3S2(=O)=O)cc1` was run?
The value was 15.7%.

For `Cc1oc(-c2ccccc2F)nc1CN1CCC(C(=O)NCCC2=CCCCC2)CC1`, which “hERG current change (%, negative = inhibition) at 1uM” value is on record?
Its value is -51.1%.

`CCOC(=O)C1=CC[C@H]2c3c(c4ccccc4n3C)C[C@H]1N2C` was tested. Which “hERG current change (%, negative = inhibition) at 1uM” value did it give?
The value was 15.5%.

For `CC(Sc1nnc(C2CC2)n1C1CC1)C(=O)N(C)Cc1cccc(F)c1` (stereo not shown), which “hERG current change (%, negative = inhibition) at 1uM” value is on record?
Its value is -2.8%.

Which “hERG current change (%, negative = inhibition) at 1uM” value does the source give for `COc1cc(/C=N\NC(=O)C(C)(C)O)ccc1OC/C=C/c1ccccc1` here?
Its value is 13%.

Which “hERG current change (%, negative = inhibition) at 1uM” value does the source give for `CCN(CC(=O)NCc1ccc(Cl)cc1)C(=O)/C=C/c1cc(OC)c(OC)c(OC)c1` here?
Its value is 11.2%.

For `COc1ccc(C(=O)NC2CCC(O)CC2)cc1S(=O)(=O)NCc1ccc(Cl)cc1` (stereo not shown), which “hERG current change (%, negative = inhibition) at 1uM” value is on record?
The value was -0.258%.

Which “hERG current change (%, negative = inhibition) at 1uM” value does the source give for `CCOc1ccccc1NC(=O)C(OC(=O)c1ccccc1O)c1ccccc1` (stereo not shown) here?
Its value is -2.03%.

With `N#CCCN=C(NS(=O)(=O)c1ccccc1)c1ccccc1` as the compound, how does the “hERG current change (%, negative = inhibition) at 1uM” value read?
The value was 2.49%.

Which “hERG current change (%, negative = inhibition) at 1uM” value does the source give for `CC1(C(=O)N2CCN(c3ccccc3)CC2)CC1(Cl)Cl` (stereo not shown) here?
Its value is 10.3%.

`COc1ccc(CN2CCC(CO)(Cc3ccccc3C(F)(F)F)CC2)c(F)c1` was tested. Which “hERG current change (%, negative = inhibition) at 1uM” value did it give?
Its value is -53%.
